# Results filed as inconclusive are left out. Active and inactive are the calls of the source.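 Rule for the calls, unless noted: active = efflux inhibition above 0.42, the validation set average plus 4 SD; inconclusive = no clear call, values can overlap the other calls; inactive = the rest.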
# Experiments:
# [1] = yeast TOR pathway RPL19A-GFP modulators, primary screen, cell-based, S. cerevisiae, multiplex flow cytometry (AID 1862; in the data active = percent of DMSO control GFP below about 86%;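 note: lower values mimic rapamycin by blocking the RPL19A rise seen in DMSO cells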); settings: S. cerevisiae RPL19A-GFP strain, flow cytometry fluorescence, 3 h; at 10 µM; stronger effect = lower value
# [2] = modulators of MEP2-GFP levels in yeast, primary screen, S. cerevisiae, multiplex flow cytometry (AID 1867;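 active = GFP response, as percent of the DMSO control, above the screen-wide mean plus 3 SD, about 139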;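 note: median GFP channel fluorescence of barcode-gated MEP2-GFP cells measured by flow cytometry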); settings: S. cerevisiae MEP2-GFP strain, 3 h, at 10 µM, stronger effect = higher value, 100% means same as DMSO wells
# [3] = modulators of CIT2-GFP expression in yeast, primary screen, S. cerevisiae, GFP fusion, multiplex flow cytometry (AID 1870;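 active = percent response above a set limit, the screen-wide mean plus 3 SD, cut at about 130% in these data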;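 note: barcoded CIT2-GFP strain pooled with four other GFP strains with rapamycin as positive control; median GFP fluorescence per well over plate mean of DMSO wells so 100% = DMSO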); settings: 3 h, at 10 µM, stronger effect = higher value
# [4] = modulators of LAP4-GFP expression in yeast, primary screen, S. cerevisiae, multiplex flow cytometry (AID 1873;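 active = GFP signal, as percent of the solvent control, above the screen mean plus 3 SD, about 149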); settings: 3 h, at 10 µM, stronger effect = higher value
# [5] = modulators of AGP1-GFP expression in yeast TOR pathway, primary screen, cell-based, multiplex flow cytometry, S. cerevisiae (AID 1887;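 active = GFP signal above the screen-wide mean plus 3 SD, that is over about 124.5% of the solvent control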;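 note: AGP1-GFP fusion strain of S. cerevisiae within a five-strain barcoded multiplex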); settings: 3 h, at 10 µM, stronger effect = higher value
# [6] = RPL19A-GFP modulators, yeast TOR pathway, confirmation, cell-based, S. cerevisiae, flow cytometry, cherry picks, mother/daughter gates (AID 2270;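 active = GFP response below 50% of the DMSO control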); settings: S. cerevisiae RPL19A-GFP strain, 3 h, at 10 µM, stronger effect = lower value, 100 = same GFP as DMSO wells
# [7] = LAP4-GFP expression modulators in yeast, confirmation, cell-based, cherry picks, flow cytometry, mother/daughter gates (AID 2271;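 active = GFP response above 150% of the DMSO control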;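 note: ratio of sample to DMSO plate mean so 100% equals DMSO level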); settings: S. cerevisiae LAP4-GFP strain, 3 h, at 10 µM, stronger effect = higher value, 100 means same as DMSO control
# [8] = modulators of MEP2-GFP levels in yeast, confirmation, S. cerevisiae, flow cytometry GFP, cherry picks (AID 2272;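 active = GFP response above 150% of the DMSO control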;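 note: ratio of well signal to plate DMSO mean so 100% equals DMSO level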); settings: S. cerevisiae MEP2-GFP strain, 3 h, at 10 µM, stronger effect = higher value
# [9] = modulators of CIT2-GFP expression in yeast, confirmation, S. cerevisiae, GFP fusion, cherry picks, mother/daughter gates (AID 2274;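 active = GFP response above 150% of the DMSO level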); settings: S. cerevisiae CIT2-GFP strain, flow cytometry, 3 h, at 10 µM, stronger effect = higher value
# [10] = inhibitors of CD8+ T cell-vesicle binding, pilot screen, LFA-1/ICAM-1 modulator project, MLPCN validation set, flow cytometry (AID 2523;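 active = response below a set limit, under 55% cells CD8-positive and vesicle-bound, and CD8 cells' 90th-percentile brightness under 279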;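 for vesicle binding response: mean PE anti-B7-1 fluorescence of CD8+ cells relative to row control; 100% = QL9-loaded vesicles with DMSO vehicle in the same plate row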); settings: 2C mouse CD8+ T cells, at 7 µM, stronger effect = lower value; double positive events: measured here: CD8+/vesicle+ event percentage
# [11] = molecular target: Integrin beta-1 (Homo sapiens) + Integrin alpha-4 (Homo sapiens) (UniProt P13612+P05556); test: inhibition of HUTS-21 binding to VLA-4, pilot screen, VLA-4 allosteric modulator project, U937 cells, HUTS-21 mAb, flow cytometry, validation set (AID 2674;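 active = inhibition above 50%, about 3 SD of the validation set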;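 note: antibody binding induced by the VLA-4 ligand LDV present at three times its Kd; 0% = LDV ligand with antibody and no compound and 100% = antibody without LDV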); settings: HUTS-21 LIBS mAb binding, at 6.7 µM, stronger effect = higher value, binding induced by LDV ligand
# Chain of Integrin beta-1 (Homo sapiens) + Integrin alpha-4 (Homo sapiens) (P05556 whole entry, looked up): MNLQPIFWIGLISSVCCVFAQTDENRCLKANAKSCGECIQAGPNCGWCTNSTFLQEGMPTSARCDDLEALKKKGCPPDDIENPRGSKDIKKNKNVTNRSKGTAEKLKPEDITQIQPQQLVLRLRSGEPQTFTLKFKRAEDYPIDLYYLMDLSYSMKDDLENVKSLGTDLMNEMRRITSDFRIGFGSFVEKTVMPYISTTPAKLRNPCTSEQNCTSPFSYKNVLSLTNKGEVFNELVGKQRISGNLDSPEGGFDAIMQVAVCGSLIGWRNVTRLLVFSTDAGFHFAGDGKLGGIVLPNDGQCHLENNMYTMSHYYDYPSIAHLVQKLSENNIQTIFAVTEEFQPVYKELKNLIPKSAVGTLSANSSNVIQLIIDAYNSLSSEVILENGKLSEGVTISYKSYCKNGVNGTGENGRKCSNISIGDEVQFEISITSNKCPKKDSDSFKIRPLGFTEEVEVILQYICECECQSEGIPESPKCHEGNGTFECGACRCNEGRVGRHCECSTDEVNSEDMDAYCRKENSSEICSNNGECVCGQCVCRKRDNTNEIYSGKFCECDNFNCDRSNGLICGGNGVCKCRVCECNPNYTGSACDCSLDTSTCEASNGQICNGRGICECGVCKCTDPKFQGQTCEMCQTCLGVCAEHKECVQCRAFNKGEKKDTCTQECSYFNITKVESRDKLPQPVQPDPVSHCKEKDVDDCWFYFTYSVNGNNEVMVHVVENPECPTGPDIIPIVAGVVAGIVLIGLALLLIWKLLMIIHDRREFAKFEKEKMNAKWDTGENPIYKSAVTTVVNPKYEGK
# Chain of Integrin beta-1 (Homo sapiens) + Integrin alpha-4 (Homo sapiens) (P13612 whole entry, looked up): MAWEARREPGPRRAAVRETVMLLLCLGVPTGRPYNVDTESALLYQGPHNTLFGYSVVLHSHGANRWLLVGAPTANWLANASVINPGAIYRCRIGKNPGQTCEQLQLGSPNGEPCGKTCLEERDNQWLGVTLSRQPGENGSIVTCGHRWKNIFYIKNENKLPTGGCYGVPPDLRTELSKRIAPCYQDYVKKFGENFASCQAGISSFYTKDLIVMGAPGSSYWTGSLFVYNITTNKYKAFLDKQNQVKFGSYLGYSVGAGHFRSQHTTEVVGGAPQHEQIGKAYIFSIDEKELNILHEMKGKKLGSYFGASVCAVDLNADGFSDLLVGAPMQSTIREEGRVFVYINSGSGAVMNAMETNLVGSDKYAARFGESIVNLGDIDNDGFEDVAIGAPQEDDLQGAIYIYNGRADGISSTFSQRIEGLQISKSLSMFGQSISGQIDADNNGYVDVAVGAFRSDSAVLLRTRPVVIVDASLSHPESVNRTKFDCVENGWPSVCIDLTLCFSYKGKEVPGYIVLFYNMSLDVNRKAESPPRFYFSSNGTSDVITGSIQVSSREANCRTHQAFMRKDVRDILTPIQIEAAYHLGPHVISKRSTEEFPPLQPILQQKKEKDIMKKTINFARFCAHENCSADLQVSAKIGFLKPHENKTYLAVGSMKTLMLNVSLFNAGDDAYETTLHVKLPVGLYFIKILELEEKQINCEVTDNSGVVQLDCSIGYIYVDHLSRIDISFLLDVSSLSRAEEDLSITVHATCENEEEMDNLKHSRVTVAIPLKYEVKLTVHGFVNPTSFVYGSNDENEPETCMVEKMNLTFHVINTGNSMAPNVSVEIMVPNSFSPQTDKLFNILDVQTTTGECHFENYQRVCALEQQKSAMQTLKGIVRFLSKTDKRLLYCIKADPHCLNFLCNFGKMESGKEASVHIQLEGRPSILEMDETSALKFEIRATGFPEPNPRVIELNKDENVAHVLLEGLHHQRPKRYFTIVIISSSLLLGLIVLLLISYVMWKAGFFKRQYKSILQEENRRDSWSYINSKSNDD
# [12] = superoxide lowering in aged yeast cells, pilot screen, validation compound set (AID 2706;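 active = superoxide response below 65% of plate, a cut near 3 SD across the whole screen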;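 note: yeast exposed to compound for one week at 30 degrees C before staining; 100% = mean of all compound wells on the same plate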); settings: S. cerevisiae aging, superoxide DHE fluorescence; at 10 µM; stronger effect = lower value
# [13] = molecular target: Beta-adrenergic receptor kinase 1 (Homo sapiens) (UniProt P25098); test: GRK2 binders displacing RNA aptamer, biochemical, validation, human GRK2, bead flow cytometry (AID 488806;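 active = aptamer binding inhibition above 30%, about 3 SD of noise from non-fluorescent compounds; inactive = inhibition at or below 30%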); settings: bead-bound GRK2, FAM-aptamer displacement, at 10 µM, stronger effect = higher value
# Chain of Beta-adrenergic receptor kinase 1 (Homo sapiens) (P25098 whole entry, looked up): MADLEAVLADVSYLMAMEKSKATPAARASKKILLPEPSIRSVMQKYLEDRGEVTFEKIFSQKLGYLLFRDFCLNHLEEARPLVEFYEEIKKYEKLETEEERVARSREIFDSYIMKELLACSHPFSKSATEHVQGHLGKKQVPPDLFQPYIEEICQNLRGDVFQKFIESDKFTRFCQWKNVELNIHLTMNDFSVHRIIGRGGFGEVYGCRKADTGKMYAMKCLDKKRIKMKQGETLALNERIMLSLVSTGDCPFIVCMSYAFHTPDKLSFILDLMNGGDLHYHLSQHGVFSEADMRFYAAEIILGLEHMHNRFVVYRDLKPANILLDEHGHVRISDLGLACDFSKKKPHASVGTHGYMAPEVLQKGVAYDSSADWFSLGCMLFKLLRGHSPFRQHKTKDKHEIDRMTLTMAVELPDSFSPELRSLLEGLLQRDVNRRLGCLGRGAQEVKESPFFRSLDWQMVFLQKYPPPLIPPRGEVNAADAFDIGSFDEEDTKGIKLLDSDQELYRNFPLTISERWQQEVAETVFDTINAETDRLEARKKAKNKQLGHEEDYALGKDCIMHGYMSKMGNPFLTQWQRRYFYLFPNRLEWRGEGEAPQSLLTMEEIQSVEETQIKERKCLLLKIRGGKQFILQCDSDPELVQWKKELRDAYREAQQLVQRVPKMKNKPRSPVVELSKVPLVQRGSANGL
# [14] = molecular target: Beta-2 adrenergic receptor (Homo sapiens) (UniProt P07550); test: beta2AR agonists driving receptor internalization, pilot screen, cell-based, FAP fluorogen, flow cytometry, validation set (AID 504459;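 active = percent response above 42, roughly 3 SD of non-fluorescent test compounds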;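 note: agonist-driven loss of surface beta2AR via internalization measured by FAP dye flow cytometry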); settings: Am2.2-beta2AR cells, FAP surface receptor flow cytometry; at 10 µM; stronger effect = higher value
# Chain of Beta-2 adrenergic receptor (Homo sapiens) (P07550 whole entry, looked up): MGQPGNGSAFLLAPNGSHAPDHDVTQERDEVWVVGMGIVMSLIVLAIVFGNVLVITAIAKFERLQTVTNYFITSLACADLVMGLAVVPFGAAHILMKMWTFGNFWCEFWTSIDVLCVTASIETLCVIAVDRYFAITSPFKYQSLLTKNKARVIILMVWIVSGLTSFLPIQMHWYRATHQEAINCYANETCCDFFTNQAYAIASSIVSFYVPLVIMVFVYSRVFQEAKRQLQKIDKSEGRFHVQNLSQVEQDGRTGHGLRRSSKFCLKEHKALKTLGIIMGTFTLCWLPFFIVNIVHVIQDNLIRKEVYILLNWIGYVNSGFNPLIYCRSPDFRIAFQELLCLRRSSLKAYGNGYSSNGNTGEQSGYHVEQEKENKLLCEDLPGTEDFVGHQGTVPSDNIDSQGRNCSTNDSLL
# [15] = molecular target: AP-2 complex subunit beta (Homo sapiens) (UniProt P63010); test: inhibitors of arrestin peptide binding to AP2, pilot screen, biochemical, validation set, GST-AP2 beads, flow cytometry (AID 504541;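 active = inhibition above 54%, about 3 SD of non-fluorescent compounds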;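 note: AP2 carries R879A mutation and is captured from E. coli lysate; bead-bound FITC arrestin peptide fluorescence measuring arrestin peptide binding to AP2; 0% = DMSO wells and 100% = excess unlabeled arrestin peptide control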); settings: FITC arrestin peptide, at 10 µM, stronger effect = higher value, AP2 beta2 appendage fragment, R879A mutant
# Chain of AP-2 complex subunit beta (Homo sapiens) (P63010 whole entry, looked up, the tested form may be a part, one chain of several): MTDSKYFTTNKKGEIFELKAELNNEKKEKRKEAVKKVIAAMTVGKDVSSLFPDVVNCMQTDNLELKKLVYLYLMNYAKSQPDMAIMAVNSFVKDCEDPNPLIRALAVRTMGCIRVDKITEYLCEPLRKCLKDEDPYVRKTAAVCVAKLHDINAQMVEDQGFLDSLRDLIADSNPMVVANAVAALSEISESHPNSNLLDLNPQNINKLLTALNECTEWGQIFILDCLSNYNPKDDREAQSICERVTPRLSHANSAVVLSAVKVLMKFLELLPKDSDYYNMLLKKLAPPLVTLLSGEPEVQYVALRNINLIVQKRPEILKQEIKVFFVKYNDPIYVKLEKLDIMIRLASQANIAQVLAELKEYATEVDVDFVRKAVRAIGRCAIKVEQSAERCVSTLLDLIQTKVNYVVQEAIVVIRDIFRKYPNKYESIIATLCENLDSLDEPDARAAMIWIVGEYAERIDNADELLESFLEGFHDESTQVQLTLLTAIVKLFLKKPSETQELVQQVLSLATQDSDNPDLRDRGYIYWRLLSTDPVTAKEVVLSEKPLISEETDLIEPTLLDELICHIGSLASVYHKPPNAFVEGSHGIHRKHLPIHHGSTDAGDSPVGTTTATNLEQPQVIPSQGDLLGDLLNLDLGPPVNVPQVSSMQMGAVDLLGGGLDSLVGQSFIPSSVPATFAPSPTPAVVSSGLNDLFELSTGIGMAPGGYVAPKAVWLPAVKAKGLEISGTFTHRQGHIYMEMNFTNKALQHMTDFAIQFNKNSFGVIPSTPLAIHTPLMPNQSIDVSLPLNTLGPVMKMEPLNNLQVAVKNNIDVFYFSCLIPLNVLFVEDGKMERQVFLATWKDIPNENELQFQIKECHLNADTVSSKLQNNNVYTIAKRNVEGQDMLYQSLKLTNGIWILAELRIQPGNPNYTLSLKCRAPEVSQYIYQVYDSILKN
# [16] = yeast V-ATPase proton transport modulators, S. cerevisiae, pHLuorin, HTS validation (AID 504600; in the data active = response above about 15%;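 note: plate controls were DMSO for no effect and reference compound for full effect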); settings: S. cerevisiae pHLuorin cytosolic pH, at 10 µM, stronger effect = higher value
# [17] = tested on: anti-desmoglein-3 scFv antibody binding to human DSG3; test: inhibitors of anti-DSG3 scFv binding to DSG3, pilot screen, biochemical, validation compound set, bead-based, flow cytometry (AID 588368;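 active = binding below the plate cutoff, the plate median minus 3 SD, with a reading above zero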;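 note: signal is the median channel fluorescence of bead-bound GFP antibody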); settings: Protein G beads, DSG3-Fc, scFv-GFP binding, at 10 µM, stronger effect = lower value
# [18] = inhibitors of fungal efflux pumps CDR1, CDR2, MDR1, pilot screen, validation compound set, multiplex, phenotypic (AID 588506);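 note: Nile Red retained in cells so higher fluorescence means more efflux inhibition; 0 = negative control wells and 1 = enniatin B 25 µM full block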; settings: S. cerevisiae pump-expressing triplex, Nile Red efflux flow cytometry; at 10 µM; stronger effect = higher value; the pumps come from Candida albicans
# [19] = molecular target: ATP-binding cassette sub-family B member 6 (Homo sapiens) (UniProt Q9NP58); test: ABCB6 transporter inhibitors, pilot screen, K562-ABCB6 cells, flow cytometry, validation set (AID 588550;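 active = inhibition above the screen-wide mean plus 3 SD, about 51%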;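 note: 0% = DMSO wells and 100% = benzethonium chloride 70 µM positive control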); settings: K562-ABCB6 porphyrin accumulation, 1 h, at 10 µM, stronger effect = higher value
# Chain of ATP-binding cassette sub-family B member 6 (Homo sapiens) (Q9NP58 whole entry, looked up): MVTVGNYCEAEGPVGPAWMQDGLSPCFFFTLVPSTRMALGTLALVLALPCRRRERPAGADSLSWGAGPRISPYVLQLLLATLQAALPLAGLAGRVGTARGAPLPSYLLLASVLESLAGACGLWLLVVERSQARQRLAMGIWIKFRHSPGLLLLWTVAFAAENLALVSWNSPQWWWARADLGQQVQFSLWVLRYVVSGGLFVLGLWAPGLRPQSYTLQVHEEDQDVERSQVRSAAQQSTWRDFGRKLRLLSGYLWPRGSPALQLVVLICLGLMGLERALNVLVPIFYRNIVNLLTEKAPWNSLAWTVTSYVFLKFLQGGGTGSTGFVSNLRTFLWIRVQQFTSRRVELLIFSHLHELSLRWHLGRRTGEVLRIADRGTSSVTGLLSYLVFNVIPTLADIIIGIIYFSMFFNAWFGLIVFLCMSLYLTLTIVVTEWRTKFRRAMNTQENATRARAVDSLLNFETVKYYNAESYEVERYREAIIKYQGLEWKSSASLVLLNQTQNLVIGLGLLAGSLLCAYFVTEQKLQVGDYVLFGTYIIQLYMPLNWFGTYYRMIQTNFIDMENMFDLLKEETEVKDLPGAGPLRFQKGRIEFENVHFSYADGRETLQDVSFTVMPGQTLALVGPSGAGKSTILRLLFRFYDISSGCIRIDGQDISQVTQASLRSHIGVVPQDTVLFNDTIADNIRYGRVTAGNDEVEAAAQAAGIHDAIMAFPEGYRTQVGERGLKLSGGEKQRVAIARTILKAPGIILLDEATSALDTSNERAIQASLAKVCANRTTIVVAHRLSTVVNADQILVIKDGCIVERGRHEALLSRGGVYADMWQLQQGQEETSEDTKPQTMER
# [20] = promoters of myeloid differentiation in arrested cells, primary screen, cell-based, GFP/MAC1 double positive, flow cytometry, validation set (AID 588685;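 active = differentiation response of at least 50%, scaled between solvent and reference control, from cells with both markers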;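 note: compound exposure lasts four days before antibody staining and flow analysis; 0% = DMSO wells and 100% = 5 µM fulvestrant positive control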); settings: ER-HoxA9 marrow cells, stronger effect = higher value, normalized: vehicle 0, fulvestrant 100
# [21] = measured here: daughter cell gate
# [22] = measured here: mother cell gate
# [23] = measured here: daughter cell gate response
# [24] = measured here: mother cell gate response
smiles,measurement,setting,value
CCCCN(CCCC)CCCOC(=O)c1ccc(N)cc1,percent of DMSO control GFP,[1],92% (inactive)
same,GFP response vs DMSO,[2],150% (active)
same,percent response of DMSO control,[3],115% (inactive)
same,GFP response vs DMSO,[4],82% (inactive)
same,"GFP response, % of DMSO",[5],81.7% (inactive)
same,GFP response vs DMSO,[6],97.6% (inactive)
same,GFP response vs DMSO,[6]; [21],97.4%
same,GFP response vs DMSO,[6]; [22],98%
same,GFP response relative to DMSO,[7],94.1% (inactive)
same,GFP response relative to DMSO,[7]; [23],97.6%
same,GFP response relative to DMSO,[7]; [24],94%
same,GFP response vs DMSO,[8],98.3% (inactive)
same,"GFP response, % of DMSO",[9],99.7% (inactive)
same,"GFP response, % of DMSO",[9]; [21],101%
same,"GFP response, % of DMSO",[9]; [22],99.7%
same,double positive events,[10],64.8%
same,vesicle binding response,[10],181% (inactive)
same,inhibition,[11],0.64% (inactive)
same,superoxide response (% of plate),[12],92.8% (inactive)
same,aptamer binding inhibition,[13],0% (inactive)
same,response,[14],-0.26% (inactive)
same,inhibition,[15],6.38% (inactive)
same,response,[16],-2.47% (inactive)
same,binding (% of control),[17],104% (inactive)
same,efflux inhibition (fraction of control),[18],0.05 (inactive)
same,inhibition,[19],9% (inactive)
same,differentiation response,[20],1.64% (inactive)
C#C[C@]1(O)CC[C@H]2[C@@H]3CCC4=CC(=O)CC[C@@H]4[C@H]3CC[C@@]21CC,percent of DMSO control GFP,[1],96.3% (inactive)
same,GFP response vs DMSO,[2],96.6% (inactive)
same,percent response of DMSO control,[3],97.7% (inactive)
same,GFP response vs DMSO,[4],107% (inactive)
same,"GFP response, % of DMSO",[5],103% (inactive)
same,GFP response vs DMSO,[6],101% (inactive)
same,GFP response vs DMSO,[6]; [21],98.7%
same,GFP response vs DMSO,[6]; [22],101%
same,GFP response relative to DMSO,[7],101% (inactive)
same,GFP response relative to DMSO,[7]; [23],102%
same,GFP response relative to DMSO,[7]; [24],103%
same,GFP response vs DMSO,[8],95.7% (inactive)
same,"GFP response, % of DMSO",[9],102% (inactive)
same,"GFP response, % of DMSO",[9]; [21],99.7%
same,"GFP response, % of DMSO",[9]; [22],102%
same,double positive events,[10],62.5%
same,vesicle binding response,[10],142% (inactive)
same,inhibition,[11],15.1% (inactive)
same,superoxide response (% of plate),[12],92.6% (inactive)
same,aptamer binding inhibition,[13],8% (inactive)
same,response,[14],-17.9% (inactive)
same,inhibition,[15],-1.43% (inactive)
same,response,[16],1.52% (inactive)
same,binding (% of control),[17],98% (inactive)
same,efflux inhibition (fraction of control),[18],-0.04 (inactive)
same,inhibition,[19],7% (inactive)
same,differentiation response,[20],2.89% (inactive)
O=C(/C=C/c1ccccc1)c1ccccc1,percent of DMSO control GFP,[1],92.8% (inactive)
same,GFP response vs DMSO,[2],139% (inactive)
same,percent response of DMSO control,[3],96.6% (inactive)
same,GFP response vs DMSO,[4],79.8% (inactive)
same,"GFP response, % of DMSO",[5],87.5% (inactive)
same,GFP response vs DMSO,[6],98% (inactive)
same,GFP response vs DMSO,[6]; [21],100%
same,GFP response vs DMSO,[6]; [22],97.1%
same,GFP response relative to DMSO,[7],97.7% (inactive)
same,GFP response relative to DMSO,[7]; [23],96.5%
same,GFP response relative to DMSO,[7]; [24],94.6%
same,GFP response vs DMSO,[8],104% (inactive)
same,"GFP response, % of DMSO",[9],102% (inactive)
same,"GFP response, % of DMSO",[9]; [21],106%
same,"GFP response, % of DMSO",[9]; [22],99.1%
same,double positive events,[10],68%
same,vesicle binding response,[10],126% (inactive)
same,inhibition,[11],2.58% (inactive)
same,superoxide response (% of plate),[12],92.2% (inactive)
same,aptamer binding inhibition,[13],4% (inactive)
same,response,[14],5.66% (inactive)
same,inhibition,[15],-4.66% (inactive)
same,response,[16],-0.45% (inactive)
same,binding (% of control),[17],107% (inactive)
same,efflux inhibition (fraction of control),[18],-0.31 (inactive)
same,inhibition,[19],14% (inactive)
same,differentiation response,[20],9.83% (inactive)

# From PubChem BioAssay
